# System: Lefty1
# Assay: Lefty1 binders on small-molecule microarrays, primary screen, biochemical, small-molecule microarray, 635/667 nm fluorescence (AID 1139)
# Settings: small-molecule microarray binding, fluorescence 635/667; higher = more signal
row,SMILES,composite z-score
1,C[N+](C)(C)CCCCNC(=O)[C@H]1C[C@H]2C(=O)N[C@@H](Cc3ccccc3)C(=O)N2[C@H]1c1cccc(OCCO)c1,1.69
2,CC(C)[Si](C#CCCc1ccccc1)(O[C@H](c1ccccc1)c1cn(Cc2ccccc2)nn1)C(C)C,0.919
3,COc1ccc([Si](C)(C)[C@@H]2[C@@H](CC(=O)N3Cc4ccccc4C[C@H]3CO)O[C@]3(C(=O)N(Cc4cccc(N5CCOC5=O)c4)c4ccccc43)[C@H]2C)cc1,1.54
4,CN1C(=O)[C@@H]2[C@@H](CC(COc3ccccc3)=C3[C@@H](CCc4ccccc4)OB(O)C[C@@H]32)C1=O,-0.0163
5,COc1cc(C(O)C2C=CC3C(=O)N(c4ccccc4)C(=O)C3N2Nc2ccccc2F)cc(OC)c1OC (stereo unspecified),0.323
6,CCCCN1CC=CC23O[C@@H]4/C=C\CCCOC(=O)C4[C@H]2C(=O)N(C(CO)C(C)C)[C@@H]3C1=O (stereo partly specified),0.249
7,O=C1N(CCS(=O)(=O)c2ccccc2)c2ccccc2C[C@]12N=C(c1ccc(OCCCO)cc1)O[C@@H]2c1ccccc1,0.393
8,O=C1NC(=O)C2C1C=CC(C(O)c1ccc([N+](=O)[O-])cc1)N2Nc1ccccn1 (stereo unspecified),-0.262
9,O=C1[C@H]2C=C(I)[C@H](C[C@@H]2OCCCCCCO)[C@@]12CO2,1.07
10,CN(C)C(=O)[C@]1(Cc2ccccc2)N=C(c2ccc(OCCCO)cc2)O[C@@H]1c1ccccc1CN=[N+]=[N-],0.463
11,Cc1ccc(C(C)CC(O)C2C=CC3C(=O)N(C)C(=O)C3N2Nc2ccccc2)o1 (stereo unspecified),0.497
12,CCCCCCc1nc(-c2ccc(-c3ccc(Cl)c(Cl)c3)o2)cc2c1[Si](C(C)C)(C(C)C)OC2,-0.468
13,CC1CC/C=C\[C@H]2OC34C=CCN(c5ccc(Cl)cc5)C(=O)[C@H]3N(CCCCCCO)C(=O)[C@]4(C)C2C(=O)O1 (stereo partly specified),-0.629
14,C=C(CCCC)/C(=C/C[C@H](OC(=O)c1ccncc1)c1cccc(OCCO)c1)c1cnc2ccccc2c1,1.07
15,C[C@@H]1ON(c2ccccc2)[C@H](c2ccccc2)[C@H]1C(=O)O,0.309
16,CCOC(=O)C1=CC[C@@H](c2ccc(OC)cc2)N(S(=O)(=O)c2ccc(C)cc2)[C@H]1CC,0.689
17,COC(=O)[C@@]1(Cc2ccc(OC)cc2)[C@H]2c3cc(C(=O)N(C)C)[nH]c3C[C@H]2CN1C(=O)c1ccccc1,-0.275
18,CCCCC(O)C1C=CC2C(=O)N(c3ccccc3)C(=O)C2N1Nc1ccccc1 (stereo unspecified),0.173
19,CC(C)OC(=O)CC(=O)CC(O)c1cccc([N+](=O)[O-])c1 (stereo unspecified),-0.0245
20,O=C1NC(=O)C2C1C=CC(C(O)c1ccc(B(O)O)cc1)N2Nc1ccc(Cl)cc1Cl (stereo unspecified),-0.382
21,O=C1c2ccccc2[C@@]2(Cc3ccccc3N(Cc3ccccc3)C2=O)[C@H](c2ccc(CO)cc2)N1Cc1ccccc1Cl,-0.0772
22,CO[C@H]1O[C@H](CO)[C@@H](OC(=O)Nc2ccccc2)[C@H](OC(=O)Nc2ccccc2)[C@H]1OC(=O)Nc1ccccc1,0.389
23,COCCCNC(=O)[C@@]1(CCS(=O)(=O)c2ccccc2)COC(c2ccc(OCCCO)cc2)=N1,-0.0951
24,COc1ccc(C(O)C2C=CC3C(=O)NC(=O)C3N2Nc2ccc(Cl)cc2Cl)c2ccccc12 (stereo unspecified),-0.0846
25,O=C1C[C@@](C(=O)O)(c2ccc([N+](=O)[O-])cc2)[C@@H](c2ccc(CO)cc2)N1C1CCCCC1,0.312
26,CC(C)(C)N1CC=CC23O[C@@H]4/C=C\CCCOC(=O)C4[C@H]2C(=O)N(CCCCCO)[C@@H]3C1=O (stereo partly specified),-1.4

# Source: PubChem BioAssay
